Measured values: the supplement of paper PMC11634586
Counter-ions that a name gives are not always drawn.

tested on: NCI-H1688; test: inhibition of cell viability relative to untreated control (fraction); higher = stronger growth inhibition, active = 0.5 or more; details: 30 µM; 24 h
Description: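 Natural product library (TargetMol, 640 compounds) screened on NCI-H1688 SCLC cells at 30 µM for 24 h; viability by CCK-8 absorbance at 450 nm, normalised to untreated control and expressed as inhibition rate (fraction). Compounds with >50% reduction in viability were selected as hits.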

Row | SMILES | inhibition of cell viability
1 | OCc1ccc(O[C@@H]2O[C@H](CO)[C@@H](O)[C@H](O)[C@H]2O)cc1 [Gastrodin] | -0.283 (inactive)
2 | COc1ccc(CC(=O)O)cc1OC [Homoveratrumic acid] | 0.0253 (inactive)
3 | CC(=O)O[C@@]12CO[C@@H]1C[C@H](O)[C@@]1(C)C(=O)[C@H](O)C3=C(C)[C@@H](OC(=O)[C@H](O)[C@@H](NC(=O)OC(C)(C)C)c4ccccc4)C[C@@](O)([C@@H](OC(=O)c4ccccc4)[C@H]21)C3(C)C [Docetaxel] | 0.493 (inactive)
4 | N[C@H]1C(O)O[C@H](CO)[C@@H](O)[C@@H]1O (stereo not given in full) [Glucosamine hydrochloride] | 0.0567 (inactive)
5 | CC[C@H](C)[C@H](N)C(=O)O [isoleucine] | -0.178 (inactive)
6 | O=C(O[C@@H]1Cc2c(O)cc(O)cc2O[C@@H]1c1ccc(O)c(O)c1)c1cc(O)c(O)c(O)c1 [(-)-Epicatechin gallate] | 0.121 (inactive)
7 | Cc1c(C)c2c(c(C)c1O)CC[C@@](C)(CCC[C@H](C)CCC[C@H](C)CCCC(C)C)O2 [Vitamin E] | -0.243 (inactive)
8 | CC(=O)O[C@H]1C[C@@]2(C)[C@@H](C[C@@H](O)[C@H]3[C@@]4(C)CC[C@@H](O)[C@@H](C)[C@@H]4CC[C@@]32C)/C1=C(\CCC=C(C)C)C(=O)O [Fusidine] | -0.0194 (inactive)
9 | CC1(C)CCC[C@](C)([C@H]2CC[C@]3(C)[C@@H]2[C@H](O)C[C@@H]2[C@@]4(C)CC[C@H](O)C(C)(C)[C@@H]4CC[C@]23C)O1 [Panaxadiol] | -0.0255 (inactive)
10 | Nc1ncnc2c1ncn2[C@@H]1O[C@H](CO)[C@@H](O)[C@H]1O [Adenosine] | 0.189 (inactive)
11 | O=P(O)(O)O[C@H]1[C@H](OP(=O)(O)O)[C@@H](OP(=O)(O)O)[C@H](OP(=O)(O)O)[C@@H](OP(=O)(O)O)[C@H]1OP(=O)(O)O [Phytic acid] | -0.0495 (inactive)
12 | CC12CCC(CC1=O)C2(C)C [D-Camphor] | 0.123 (inactive)
13 | N[C@@H]1CONC1=O [D-Cycloserine] | 0.0589 (inactive)
14 | C[C@@H]1O[C@@H](O[C@H]2[C@H](Oc3cc(O)c4c(c3)O[C@H](c3ccc(O)cc3)CC4=O)O[C@H](CO)[C@@H](O)[C@@H]2O)[C@H](O)[C@H](O)[C@H]1O [Naringin] | 0.06 (inactive)
15 | Cc1ncc(CO)c(CO)c1O [Pyridoxine] | 0.0231 (inactive)
16 | O=c1c(-c2ccc(O)cc2)coc2cc(O)ccc12 [Daidzein] | 0.0274 (inactive)
17 | C[C@]12CC[C@@H]3c4ccc(O)cc4CC[C@H]3[C@@H]1CCC2=O [Aquacrine] | 0.0269 (inactive)
18 | OC[C@@H](O)[C@@H](O[C@H]1O[C@H](CO)[C@@H](O)[C@H](O)[C@H]1O)[C@H](O)[C@@H](O)CO [Maltitol] | 0.0233 (inactive)
19 | O=C1O[C@H]([C@H](O)CO)C([O-])=C1O.[Na+] [Sodium erythorbate] | 0.0513 (inactive)
20 | COc1ccc(/C=C\c2cc(OC)c(OC)c(OC)c2)cc1O [Combretastatin A4] | 0.823 (active)

Row | SMILES | inhibition of cell viability
21 | C[C@H]1O[C@@H](O[C@H]2[C@@H](O)C[C@H](O[C@H]3[C@@H](O)C[C@H](O[C@H]4CC[C@@]5(C)[C@H](CC[C@@H]6[C@@H]5CC[C@]5(C)[C@@H](C7=CC(=O)OC7)CC[C@]65O)C4)O[C@@H]3C)O[C@@H]2C)C[C@H](O)[C@@H]1O [Digitoxin] | 0.981 (active)
22 | Cc1coc2c1C(=O)C(=O)c1c-2ccc2c(C)cccc12 [Tanshinone I] | 0.929 (active)
23 | C[C@@H]1O[C@@H](OC[C@H]2O[C@@H](Oc3c(-c4ccc(OCCO)c(OCCO)c4)oc4cc(OCCO)cc(O)c4c3=O)[C@H](O)[C@@H](O)[C@@H]2O)[C@H](O)[C@H](O)[C@H]1O [Troxerutin] | -0.145 (inactive)
24 | OC[C@H]1O[C@@H](OCCc2ccc(O)cc2)[C@H](O)[C@@H](O)[C@@H]1O [Salidroside] | -0.0108 (inactive)
25 | COC1=CC(=O)C[C@@H](C)[C@]12Oc1c(Cl)c(OC)cc(OC)c1C2=O [Griseofulvin] | 0.615 (active)
26 | O=C(O)CCc1ccc(O)cc1 [Phloretic acid] | 0.081 (inactive)
27 | CC(/C=C/C=C(\C)C(=O)O[C@@H]1O[C@H](CO[C@@H]2O[C@H](CO)[C@@H](O)[C@H](O)[C@H]2O)[C@@H](O)[C@H](O)[C@H]1O)=C\C=C\C=C(C)\C=C\C=C(/C)C(=O)O[C@@H]1O[C@H](CO[C@@H]2O[C@H](CO)[C@@H](O)[C@H](O)[C@H]2O)[C@@H](O)[C@H](O)[C@H]1O [Crocin] | 0.267 (inactive)
28 | O=c1c(O[C@@H]2O[C@H](CO)[C@H](O)[C@H](O)[C@H]2O)c(-c2ccc(O)c(O)c2)oc2cc(O)cc(O)c12 [Hyperoside] | -0.0387 (inactive)
29 | C=C(C)[C@@H]1CC[C@]2(CO)CC[C@]3(C)[C@H](CC[C@@H]4[C@@]5(C)CC[C@H](O)C(C)(C)[C@@H]5CC[C@]43C)[C@@H]12 [Betulin] | 0.831 (active)
30 | O=C(O)c1cc(O)c2c(c1)[C@H]([C@H]1c3cc(C(=O)O)cc(O)c3C(=O)c3c(O[C@@H]4O[C@H](CO)[C@@H](O)[C@H](O)[C@H]4O)cccc31)c1cccc(O[C@@H]3O[C@H](CO)[C@@H](O)[C@H](O)[C@H]3O)c1C2=O [Sennoside A] | 0.0197 (inactive)
31 | CCCCCCCCCCCCCCCCCCOCC(O)CO (stereo not given) [Batyl alcohol] | -0.0252 (inactive)
32 | C[C@]12CCC(=O)C=C1CC[C@@H]1[C@@H]2[C@@H](O)C[C@@]2(C)[C@H]1CC[C@]2(O)C(=O)CO [Hydrocortisone] | 0.0716 (inactive)
33 | C[C@@H]1CC[C@@]2(OC1)O[C@H]1C[C@H]3[C@@H]4CC=C5C[C@@H](O)CC[C@]5(C)[C@H]4CC[C@]3(C)[C@H]1[C@@H]2C [Diosgenin] | -0.279 (inactive)
34 | C[C@@H]1O[C@@H](O[C@H]2[C@H](O[C@H]3CC[C@@]4(C)[C@@H](CC[C@]5(C)[C@@H]4CC=C4[C@@H]6CC(C)(C)CC[C@]6(C(=O)O)CC[C@]45C)[C@]3(C)CO)OC[C@H](O)[C@@H]2O)[C@H](O)[C@H](O)[C@H]1O [Alpha-Hederin] | 0.999 (active)
35 | CC1=C(C/C=C(\C)CCC[C@H](C)CCC[C@H](C)CCCC(C)C)C(=O)c2ccccc2C1=O [Vitamin K1] | -0.199 (inactive)
36 | O=C1C[C@@H](c2ccc(O)cc2)Oc2cc(O)cc(O)c21 [Naringenin] | -0.726 (inactive)
37 | N[C@@H](Cc1c[nH]c2ccc(O)cc12)C(=O)O [L-5-Hydroxytryptophan] | 0.0989 (inactive)
38 | CC(=O)[C@@]1(O)CC[C@H]2[C@@H]3CCC4=CC(=O)CC[C@]4(C)[C@H]3CC[C@@]21C [Hydroxyprogesterone] | 0.102 (inactive)
39 | CN1c2ccccc2C(=O)N2CCc3c([nH]c4ccccc34)C21 (stereo in doubt) [Evodiamine] | 0.848 (active)
40 | COC(=O)C1=CO[C@@H](O)[C@@H]2C(CO)=CC[C@H]12 [Genipin] | 0.135 (inactive)
